According to ChEMBL document CHEMBL3433997, “St. Jude Leishmania screening dataset” (2016):

Target: Solute carrier family 2, facilitated glucose transporter member 1 (Homo sapiens) (UniProt P11166)
Assay: ST_JUDE_LEISH: Cytotoxicity at 2uM final concentration against transgenic Leishmania Mexicana promastigotes LmGLUT1 that are glucose transport deficient and complemented with the human glucose transporter GLUT1. Activity is measured by DNA content using SYBR green in vitro
Type: functional

Solute carrier family 2, facilitated glucose transporter member 1 (Homo sapiens), sequence (P11166 whole entry): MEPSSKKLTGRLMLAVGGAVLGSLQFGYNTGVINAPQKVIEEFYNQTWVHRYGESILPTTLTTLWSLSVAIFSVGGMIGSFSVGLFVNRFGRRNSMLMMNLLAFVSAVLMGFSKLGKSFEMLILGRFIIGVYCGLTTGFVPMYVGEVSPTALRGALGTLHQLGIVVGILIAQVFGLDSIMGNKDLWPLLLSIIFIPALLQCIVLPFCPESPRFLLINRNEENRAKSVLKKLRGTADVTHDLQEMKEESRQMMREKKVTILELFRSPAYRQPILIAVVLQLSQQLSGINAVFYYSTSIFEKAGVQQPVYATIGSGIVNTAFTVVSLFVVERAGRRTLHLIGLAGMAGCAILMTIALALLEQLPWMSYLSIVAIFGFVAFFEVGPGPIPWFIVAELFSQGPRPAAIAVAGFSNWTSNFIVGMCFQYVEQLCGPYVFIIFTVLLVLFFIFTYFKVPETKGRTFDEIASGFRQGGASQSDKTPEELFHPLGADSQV

SMILES	inhibition [%]
c1ccc(Nc2nc(-c3ccccn3)cs2)nc1	-0.62
COc1ccc(CNCc2cccc(-c3ccc(-c4nc5ccccc5[nH]4)s3)c2)cc1	5.19
COC(=O)c1cccc(CNCc2ccc(-c3ccc(-c4nc5cc(F)ccc5[nH]4)s3)cc2)c1	2.57
CC1(C)NC(N)=NC(=N)N1OCc1ccc2ccccc2c1CON1C(=N)N=C(N)NC1(C)C	3.58
Cc1cccc2nc(-c3ccc(-c4ccc(CN5CCCC(O)C5)cc4)s3)[nH]c12 (stereo not given)	6.59
COc1ccc(OC)c2c1CCN(C)C2Cc1cccc2ccccc12 (stereo not given)	3.52
COc1ccnc(NCCCNCc2cn(S(=O)(=O)c3ccccc3)c3ccccc23)c1	2.74
CCN(CC)c1ccc2nc(N)nc(N)c2c1Cl	5.94
c1cc(CNCC2CCCO2)cc(-c2csc(-c3nc4ccccc4[nH]3)c2)c1 (stereo not given)	-1.5
COc1cccc(OC)c1-c1ccccc1NC(=O)N1CCCc2cc(C)ccc21	2.46

Target: Hexose transporter 1 (Plasmodium falciparum) (UniProt O97467)
Assay: ST_JUDE_LEISH: Cytotoxicity at 2uM final concentration against transgenic Leishmania Mexicana promastigotes LmPfHT that are glucose transport deficient and complemented with the Plasmodium falciparum hexose transporter. Activity is measured by DNA content using SYBR green in vitro
Type: functional

SMILES	inhibition [%]
Cc1c(C2CCN(CCCCNC(=O)c3ccc(-c4ccc(C#N)cc4)cc3)CC2)c2ccccc2n1CCO	0.33
CCn1ccc2c(N3CCCS3(=O)=O)cc(C(=O)N[C@@H](Cc3ccccc3)[C@H](O)CNC(C)(C)CCCC(C)C)cc21	7.48
COc1ccccc1N1CCN(Cc2c(O)ccc3cc(Br)ccc23)CC1	4.31
CC1CCC(C[C@@H](C(=O)N[C@@H](CCC(=O)N2CCCCC2)C(=O)Nc2nccs2)[C@H](C(C)C)N(O)C=O)CC1 (stereo not given in full)	4.16
COc1ccc(-c2cccc(NC(=O)c3cccc(Cl)c3)c2)cc1CN1CCNCC1	2.6
c1cncc(-c2cc(N3CCCCC3)nc(-c3ccncc3)n2)c1	6.14
CC(C)Cc1cn(-c2nc(-c3nc4ccccc4[nH]3)cs2)c2ccncc12	6.3
CCCCCCCCn1c2c(c(=N)c3c1CCC3)CCC2	91.5
COc1ccc(-c2cc(NCc3ccc(-n4ccnc4)cc3)nc(Nc3ccccc3)n2)cc1	0.85
CCC(C)Oc1ccc(CCCON2C(N)=NC(N)=NC2(C)C)cc1 (stereo not given)	20.2
COC(=O)C1=C(C)NC2=C(C(=O)CC(c3ccc(OC)c(OC)c3)C2)C1c1cccc(O)c1 (stereo not given)	3.84
CO/C(=C\C=C\c1cc2cc(Cl)ccc2[nH]1)C(=O)NCCCN1CCN(c2cc(Cl)ccc2OC)CC1	1.33
CCOc1cc(CC)ccc1C1CCN(CCN2CCC(CNC(=O)c3ccc(-c4ccc(C#N)cc4)cc3)CC2)CC1	13
O=S(=O)(NC1CCCCN(Cc2ccccc2O)C1)c1ccc(C(F)(F)F)cc1 (stereo not given)	4.93
CN(C)c1ccc(NC(=O)Nc2ccnc3ccccc23)cc1Br	8.16
COc1ccc2ncc(F)c(CCN3CCC(NCc4cc(OC)c5c(c4)OCCO5)CC3)c2n1	6.92
O=C(Nc1cccc(-c2ccc(-c3nc4ccccc4[nH]3)cc2)c1)Nc1ccc2c(c1)OCO2	1.8
Cc1ccc(/C=C/C(=O)NCCCCCN2CCN(C(=O)Nc3ccc(Cl)c(C(F)(F)F)c3)CC2)cc1	-0.2
COc1ccccc1CCNc1nc(C)cc(N[C@@H](Cc2ccccc2)C(=O)NCCOc2ccccc2)n1	1.1
COc1ccccc1Cn1ccnc1SCC(=O)Nc1cc(C(F)(F)F)ccc1Cl	-2.15

SMILES	inhibition [%]
Nc1ccnc2ccc(OCCCCCCc3ccccc3)cc12	-1.93
COc1ccc(Cc2nc3c(n2C(C)=O)SC(c2ccc(Cl)c(Cl)c2)=NN3C(C)=O)cc1	5.48
CC1CN(c2ccc(C(=O)NCC3CC3)cc2NC(=O)OCc2ccccc2)CC(C)O1 (stereo not given)	0.86
CC(C)CC(=O)N1CCNC[C@@H]1C(=O)NC1CC1	1.41
Cc1[nH]c(C)c(-c2ccc(Oc3ccccc3)cc2)c(=O)c1Br	1.17
Cc1noc(C)c1-c1cccc(CNCc2cccc(-c3csc(-c4nc5ccccc5[nH]4)c3)c2)c1	3.22
Cc1cccc(-c2ccc(NC(=O)C3CCN(Cc4cccc(O)c4)CC3)cc2)c1	1.99
CC(=O)c1cccc(NC(=O)N2CCCN(CCCCCNC(=O)/C=C/c3ccc(Cl)c(Cl)c3)CC2)c1	-0.03
CCC(C)C(COC(=O)c1cc(OC)c(OC)c(OC)c1)N(C)CCN(C)C(COC(=O)c1cc(OC)c(OC)c(OC)c1)C(C)CC (stereo not given)	1.28
Cc1cccc2nc(-c3cccc(-c4ccc(NC(=O)c5c[nH]cn5)cc4)c3)[nH]c12	-0.73
c1ccc(Nc2nc(-c3ccccn3)cs2)nc1	0.38
COc1ccc(CNCc2cccc(-c3ccc(-c4nc5ccccc5[nH]4)s3)c2)cc1	3.24
COC(=O)c1cccc(CNCc2ccc(-c3ccc(-c4nc5cc(F)ccc5[nH]4)s3)cc2)c1	0.36
CC1(C)NC(N)=NC(=N)N1OCc1ccc2ccccc2c1CON1C(=N)N=C(N)NC1(C)C	2.14
Cc1cccc2nc(-c3ccc(-c4ccc(CN5CCCC(O)C5)cc4)s3)[nH]c12 (stereo not given)	7.2
COc1ccc(OC)c2c1CCN(C)C2Cc1cccc2ccccc12 (stereo not given)	3.87
COc1ccnc(NCCCNCc2cn(S(=O)(=O)c3ccccc3)c3ccccc23)c1	3.67
CCN(CC)c1ccc2nc(N)nc(N)c2c1Cl	6.11
c1cc(CNCC2CCCO2)cc(-c2csc(-c3nc4ccccc4[nH]3)c2)c1 (stereo not given)	2.45
COc1cccc(OC)c1-c1ccccc1NC(=O)N1CCCc2cc(C)ccc21	2.69
